High-throughput results: PubChem BioAssay, National Center for Advancing Translational Sciences (NCATS)
Hits are enriched below; roughly 19% of the tested compounds scored in any of these assays.
TDP1 cell noCPT: qHTS for Inhibitors of human tyrosyl-DNA phosphodiesterase 1 (TDP1): qHTS in cells in absence of CPT. DT40 Tdp1-/- hTDP1 cells, no CPT, ATP luminescence, 48 h. Potency, µM (series often up to 46.2 µM), without a hit: top-dose activity change, negative = growth inhibition, most hits filed as inhibitors. actives 15% (n = 420,000); note: nearly all actives have a fitted effect of over 55% in size
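Camptothecin absent (DMSO only). Human TDP1-complemented DT40 knockout cells, 400 cells/well, 37 °C for minimum 48 hr; ATP measured via CellTiter-Glo, 30 min dark incubation, luminescence.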
DT40 TDP1 CPT: growth inhibition of DT40 Tdp1-/-;hTDP1 cells with camptothecin (screen for TDP1 inhibitors); chicken DT40 Tdp1-/-;hTDP1 cells + 20 nM CPT, ATP luminescence, 48 h; actives 12% (n = 420,000); Potency, µM (series often up to 46.2 µM), without a hit: top-dose activity change, negative = growth inhibition, hits mostly inhibitors; AID 686979; note: nearly all actives have a fitted effect of over 55% in size
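Cell growth measured by CellTiter-Glo luminescence after a minimum 48 h, 37 C compound exposure with 20 nM CPT in Tdp1-knockout DT40 cells stably expressing hTDP1, seeded 400/well; qHTS titration format.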
RORg inh: blocks mouse ROR gamma transcriptional activity | P51450 | Drosophila S2 Gal4-RORgamma UAS-luciferase reporter, 20 h | Potency, µM (top dose mostly 53.6 µM), for inactives: at the highest dose activity change, negative = inhibition, most hits filed as inhibitors | actives 5.4% (n = 310,000) | AID 2551; note: nearly all actives have a fitted effect of over 60% in size
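Using a luciferase readout, inhibitors were identified by reduced reporter activity in Drosophila cells coexpressing a copper-inducible Gal4–ROR gamma fusion and UAS-driven Photinus luciferase, incubated 20 hr after 700 uM copper sulfate.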
TDP1 inh: blocks human tyrosyl-DNA phosphodiesterase 1. recombinant TDP1, AlphaScreen DNA substrate cleavage. Potency, µM (titrated, usually from 130 µM), for inactives: at the top dose activity change, negative = inhibition, usual class: inhibitors. actives 0.28% (n = 350,000); note: nearly all actives have a fitted effect of over 40% in size
Target sequence (Q9NUW8 whole entry, looked up): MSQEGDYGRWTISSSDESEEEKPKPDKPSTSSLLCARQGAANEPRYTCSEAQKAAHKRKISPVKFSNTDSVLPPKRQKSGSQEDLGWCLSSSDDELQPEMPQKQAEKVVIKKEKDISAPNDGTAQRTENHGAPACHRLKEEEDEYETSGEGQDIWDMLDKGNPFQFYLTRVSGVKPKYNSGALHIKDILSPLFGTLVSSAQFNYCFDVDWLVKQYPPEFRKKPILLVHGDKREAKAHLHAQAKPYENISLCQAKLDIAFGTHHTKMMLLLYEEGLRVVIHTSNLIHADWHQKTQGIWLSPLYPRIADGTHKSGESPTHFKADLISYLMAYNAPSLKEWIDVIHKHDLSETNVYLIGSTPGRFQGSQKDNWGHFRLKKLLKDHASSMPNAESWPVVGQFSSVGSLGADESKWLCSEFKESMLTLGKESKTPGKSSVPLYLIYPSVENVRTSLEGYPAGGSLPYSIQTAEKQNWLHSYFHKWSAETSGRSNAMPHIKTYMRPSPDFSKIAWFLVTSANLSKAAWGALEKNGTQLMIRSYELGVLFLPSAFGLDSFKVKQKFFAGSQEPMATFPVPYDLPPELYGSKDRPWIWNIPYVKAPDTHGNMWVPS
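Enzyme-compound mixtures sat 15 min at room temperature, followed by a 5 min reaction with 15 nM final substrate and 10 min with AlphaScreen beads. Recombinant human Tdp1 was used at 1 nM final.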
Gal4-VP16 FLuc: Gal4-VP16 reporter inhibition counter-screen; Drosophila S2 Gal4-VP16 UAS-luciferase, luminescence, 20 h; Potency, µM (series often up to 53.6 µM), inactives show at the highest dose activity, negative = inhibition, most hits filed as inhibitors; actives 3.5% (n = 310,000); AID 2546;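 note: Gal4-VP16 expression switched on by copper sulfate through the metallothionein promoter; nearly all actives have a fitted effect of over 50% in size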
* = called active by the depositor; ? = inconclusive; / = not tested or not shown; [ ] = remark or other dose. Calls come from the whole dose curve; as a rule, active = well fitted curve in the direction sought with a large enough effect; inconclusive = small, poorly fitted or top-dose-only effect, or another doubt; inactive = no such curve, though single readings can be large; an effect the other way counts as inactive or inconclusive. % is set by controls: 0 for no effect and ±100 for the full control effect; potency is the fitted concentration of half-maximal effect.

SMILES	TDP1 cell noCPT	DT40 TDP1 CPT	RORg inh	TDP1 inh	Gal4-VP16 FLuc
CCN(CC)c1ccc(CNc2nc3ccccc3n2C)cc1	-8%	-27%	-1%	/	-2%
Cc1cc(NC(=O)CSc2nc3ccccc3c(=O)n2Cc2ccc(F)cc2)no1	-10%	-3%	?	4%	-18%
COCCNC(=O)c1cc(C(=O)CC(C)C)c[nH]1	2%	2%	-1%	-5%	2%[10 µM]
COc1cc(C(O)c2nc(-c3cccc(F)c3)cs2)ccc1F (centres undefined)	18µM*	?	/	/	/
Cc1ccc(CN2[C@@H](CC3CCCCC3)COCCS2(=O)=O)cc1	13µM*	?	-19%	/	-12%
Cc1ccc(Cn2cnc3nc4c(cc3c2=O)CC(C)CC4)cc1 (centres undefined)	15µM*	21µM*	/	4%	/
O=C(N/N=C/c1cc2c(cc1Br)OCO2)c1cc2ccccc2o1	?	?	-14%	/	0%
Cc1ccc(C)c(OCCN2CCOCC2)c1	19%	3%	/	5%	/
COc1cccc(/C=N/Nc2ccc(C(=O)O)cc2)c1O	21µM*	?	0.032µM*	-7%	?
C[C@H](O)[C@@H]1C(=O)N2CCc3ccc(N4CCOCC4)cc3[C@@H]2C[C@@H]1N(C)C(=O)Nc1ccccc1	-9%	-16%	/	/	/
Cc1ccc(C)c(NC(=O)Cn2c(=O)n(CCC(=O)NCc3ccc4c(c3)OCO4)c(=O)c3ccccc32)c1	-14%	-17%	/	1%	/
COc1cc(C(=O)Nc2ccc(O)cc2C(=O)O)ccc1OC(C)=O	-6%	-21%	-3%	11%	-3%
CCc1ccc(O)c(N=Cc2cccc(C)c2O)c1	21µM*	21µM*	11µM*	3%	?
Cc1ccc(S(=O)(=O)N(C)C)cc1NC(=O)C(C)N(C)Cc1sccc1C (centres undefined)	21µM*	18µM*	?	/	-7%
CCOc1ccc(C(=O)c2cn(CC(=O)Nc3ccc(C)c(Cl)c3)c3ccc(OCC)cc3c2=O)cc1	-2%	11%	/	1%	/
CC(C)Oc1ccc(C(=O)OCC(=O)NC2CCCCCC2)cc1	16µM*	?	/	-2%	/
C/C(=N/NC(=O)c1cc2ccccc2cc1O)C1C(=O)c2ccccc2C1=O	-6%	-26%	?	-8%	18µM*
CC1=CCC(C(=O)O)C(C(=O)Nc2ccc(-c3nc4ccc(C)cc4s3)cc2)C1 (centres undefined)	-11%	-3%	-20%	25µM*	-22%
CC(=O)N1CCCc2cc(S(=O)(=O)N3CCCC(C(=O)Nc4ccc(C)cc4C)C3)ccc21 (centres undefined)	?	-27%	-16%	2%	-6%
COc1cc(-c2cc(O)c(-c3ccc4ccccc4n3)c(=O)[nH]2)cc(OC)c1OC	15µM*	?	/	/	/
O=C(Oc1ccccc1)N1CCC2(CC1)CCN(c1ccccc1)CC2	18µM*	?	45%	/	-18%
CN(C)Cc1nc2c(c(=O)[nH]1)C(C)(C)Cc1ccccc1-2	11%	-3%	?	-2%	?
O=C(Nc1ccc2c(c1)OCO2)N1CCN(c2ccccc2Cl)CC1	?	-24%	?	5%	-3%
CCC1CCC(C(=O)NC(C(=O)NCCN(CC(C)C)CC(C)C)C(C)C)CC1 (centres undefined)	6%	-1%	/	6%	/
CN(C)S(=O)(=O)N1CCN(C(=O)c2ccccc2Cl)CC1	-12%	0%	-18%	1%	-9%
SMILES	TDP1 cell noCPT	DT40 TDP1 CPT	RORg inh	TDP1 inh	Gal4-VP16 FLuc
COc1cc(/C=N/N=C2/NC(=O)C(CC(=O)O)S2)ccc1OCc1ccc(Cl)cc1 (centres undefined)	-1%	-1%	?	5%	-2%
COC(=O)C1=C(C(=O)OC)[C@@H]2N(Cc3ccccc3)c3ccccc3[C@@]23C[C@@H](C(=O)OC)N(C(=O)c2cccs2)C3=N1	?	21µM*	?	20%[12.3 µM]	18µM*
Cc1ccc(NC(=O)/C(=C/c2ccncc2)NC(=O)c2ccccc2)cc1	6%	17%	-4%	-5%	?
COc1cc(Cl)ccc1OCc1cc(C(=O)N(C)CC2CCCCO2)no1 (centres undefined)	-11%	-26%	-2%	0%	-3%
Cc1ccc(C(OCC(O)CNC(C)c2ccccc2)c2ccccc2)cc1 (centres undefined)	12µM*	7.3µM*	-28%	-10%	5%
N/C(=N\OC(=O)CC1CCCCC1)c1ccc([N+](=O)[O-])cc1	-7%	7%	1%	1%	35µM*
Cc1cccc(C)c1OCc1nc2c3cnn(-c4cccc(F)c4)c3ncn2n1	16µM*	18µM*	/	4%	/
COc1ccc(C(c2nnnn2Cc2ccc(F)cc2)N2CCN(c3ccc(OC)cc3)CC2)cc1 (centres undefined)	15µM*	23µM*	-9%	1%	-9%
Cc1ccccc1NC(=O)C1CCCN(S(=O)(=O)c2cnc[nH]2)C1 (centres undefined)	-5%	-11%	18%	2%	6%
CCN(CC)c1ccc2c(Cl)c(Br)c(=O)oc2c1	23µM*	18µM*	?	/	4µM*
COc1cc(CN2CCCCC2C(=O)Nc2ccc(Oc3ccccc3)nc2)ccc1O (centres undefined)	?	?	36%	5%	?
CC(=O)Nc1ccc(/C=N/NC(N)=S)cc1	-18%	5%	-7%	6%	-8%
COc1ccc(CCN(C)C(=O)c2ccc(S(=O)(=O)NCc3ccco3)cc2)cc1OC	-4%	3%	?	0%	-6%
CN1CCCN(C(=O)c2ccc(Cl)c(S(=O)(=O)N(C)c3ccccc3)c2)CC1	-1%	-1%	-22%	4%	2%
CC12CCC(=O)N1C(C(=O)NNC(=O)c1ccc(Cl)cc1)CS2 (centres undefined)	-1%	-6%	/	3%	/
O=C(CCC(=O)c1ccc(Br)cc1)Nc1cccnc1	16%	-12%	2%	-2%	6%
Cc1ccc2[nH]c(C(=O)O)c(NC(=O)[C@@H]3C[C@@H]3c3ccccc3)c2c1	-9%	-2%	11%	/	-12%
CCCCc1c(-c2cccc(Br)c2)ncn1CCc1ccccc1OC	5.8µM*	5.8µM*	/	/	/
O=C1OC[C@H]2CCCN2C(=O)[C@@H](CC(=O)N(CCO)Cc2ccccc2)C/C=C\CC[C@H]1Cc1ccc(F)cc1	21µM*	16µM*	/	1%	/
O=c1cnc2ccccc2n1Cc1ccccc1C(F)(F)F	-28%	?	0%	50µM*	-8%
CCCOc1ccc(CNC(=S)N/N=C/c2ccc([N+](=O)[O-])cc2)cc1	21µM*	?	1.3µM*	6%	1.6µM*
COc1ccc(C2c3ccc(O)cc3Oc3ncn(CCN4CCOCC4)c(=N)c32)cc1OC (centres undefined)	-12%	-25%	2%	3%	-9%
COc1ccc2nc(NS(=O)(=O)c3ccc(C)cc3)c(Nc3cc(Cl)ccc3OC)nc2c1	23µM*	?	/	-1%	/
